The panel holds about 83,000 compounds, 20% with a hit somewhere; the sample as a whole holds those more often.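 Percent growth is the endpoint: 0 to 100 indicates growth inhibition (40 means 60% inhibition), 0 means no net growth, and negative values indicate cell death.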 The source made the active and inactive calls. How the source made its calls: active means growth percent below 10; inactive means the rest.
Columns and labels:
Assay in all cases: NCI-60 one-dose screen, 48 h (100 = growth as untreated, 0 = no growth, -100 = all killed)
Conditions in all cases: 10 µM unless noted
NCI-H23 lung = system: NCI-H23 lung
NCI-H226 lung = system: NCI-H226 lung
NCI-H322M lung = system: NCI-H322M lung
HOP-62 NSCLC = system: HOP-62 NSCLC
NCI-H460 lung = system: NCI-H460 lung
NCI-H522 lung = system: NCI-H522 lung
786-0 renal = system: 786-0 renal
COLO 205 colon = system: COLO 205 colon
DU-145 prostate = system: DU-145 prostate
K-562 leukemia = system: K-562 leukemia
MDA-MB-231 breast = system: MDA-MB-231 breast
RXF 393 renal = system: RXF 393 renal
SF-268 CNS = system: SF-268 CNS
SF-295 CNS = system: SF-295 CNS
SF-539 CNS = system: SF-539 CNS
UACC-257 melanoma = system: UACC-257 melanoma
M14 melanoma = system: M14 melanoma
MALME-3M melanoma = system: MALME-3M melanoma
A549/ATCC NSCLC = system: A549/ATCC NSCLC

Measured: growth

FC(F)(F)c1cc(Nc2cccc(Oc3ccc(NC4=NCCN4)nc3)c2)ccc1Cl
inactive: NCI-H23 lung 19.5% | NCI-H226 lung 41.9% | RXF 393 renal 18.1% | SF-268 CNS 34.8% | SF-539 CNS 51.6% | UACC-257 melanoma 27%
active: NCI-H322M lung -3.79% | HOP-62 NSCLC -47.9% | NCI-H460 lung -69.2% | NCI-H522 lung 2.14% | 786-0 renal -11.4% | COLO 205 colon -38.3% | DU-145 prostate -19.3% | K-562 leukemia -19% | MDA-MB-231 breast 9.73% | SF-295 CNS -78.5% | M14 melanoma -50.7%

CC(C)(C)n1cc(-c2ccnc(NCCCNS(=O)(=O)c3cccc(F)c3)n2)c(-c2ccc(Cl)c(O)c2)n1
inactive: NCI-H23 lung 100% | NCI-H226 lung 107% | NCI-H322M lung 90.9% | HOP-62 NSCLC 111% | NCI-H460 lung 93.6% | NCI-H522 lung 89.9% | 786-0 renal 99.7% | COLO 205 colon 114% | DU-145 prostate 94.4% | K-562 leukemia 59% | MALME-3M melanoma 94% | MDA-MB-231 breast 103% | RXF 393 renal 105% | SF-268 CNS 95.9% | SF-295 CNS 108% | SF-539 CNS 104% | UACC-257 melanoma 114% | M14 melanoma 94.9%

COc1cc2nc(Cl)nc(Nc3cccc(C4=Nc5c(N)nc(N)nc5NC(c5ccc(F)cc5)C4)c3)c2cc1OC (stereo unspecified)
inactive: NCI-H23 lung 75.9% | NCI-H226 lung 75.8% | NCI-H322M lung 83.8% | HOP-62 NSCLC 12.2% | NCI-H460 lung 21.7% | NCI-H522 lung 50% | A549/ATCC NSCLC 64.2% | 786-0 renal 62.1% | COLO 205 colon 70.7% | DU-145 prostate 79.4% | MDA-MB-231 breast 76.4% | RXF 393 renal 51.1% | SF-268 CNS 77.4% | SF-539 CNS 88.6% | UACC-257 melanoma 92.1% | M14 melanoma 86.8%
active: SF-295 CNS 2.02%

CCc1nn2c(C)cc(C)nc2c1Cc1ccc(/C=C/CN2CCN(CCOCCOCCN3CCN(C/C=C/c4ccc(Cc5c(CC)nn6c(C)cc(C)nc56)cc4)CC3)CC2)cc1
inactive: NCI-H23 lung 26.2% | NCI-H226 lung 67.9% | HOP-62 NSCLC 18.7%
active: NCI-H322M lung 7.19% | NCI-H460 lung -63.8% | NCI-H522 lung -47.9% | 786-0 renal -79.3% | COLO 205 colon -48.5% | DU-145 prostate -31.6% | K-562 leukemia -51.2% | MALME-3M melanoma -92.4% | MDA-MB-231 breast -66.2% | SF-268 CNS -53.8% | SF-295 CNS -52.7% | SF-539 CNS -83.7% | UACC-257 melanoma -67.6%

COc1cc(OC)c(S(N)(=O)=O)cc1C(C)=O
inactive: NCI-H23 lung 106% | NCI-H226 lung 103% | NCI-H322M lung 109% | HOP-62 NSCLC 113% | NCI-H460 lung 107% | NCI-H522 lung 103% | A549/ATCC NSCLC 104% | 786-0 renal 101% | COLO 205 colon 119% | DU-145 prostate 108% | MALME-3M melanoma 109% | MDA-MB-231 breast 101% | RXF 393 renal 121% | SF-268 CNS 104% | SF-295 CNS 100% | SF-539 CNS 101% | UACC-257 melanoma 102% | M14 melanoma 109%

COc1ccc(CCOc2cc3c(cc2OC)CCN(C(=O)NCc2cocn2)C3c2ccc(C)cc2C)cc1 (stereo unspecified)
inactive: NCI-H23 lung 11.4% | NCI-H226 lung 34.3% | NCI-H322M lung 46% | DU-145 prostate 14.1% | K-562 leukemia 10% | MALME-3M melanoma 52.2% | MDA-MB-231 breast 20.5% | SF-268 CNS 21.2% | SF-295 CNS 12.8% | UACC-257 melanoma 38% | M14 melanoma 11.7%
active: HOP-62 NSCLC 8.99% | NCI-H460 lung 3.64% | NCI-H522 lung -41.2% | 786-0 renal 5.15% | COLO 205 colon -62% | RXF 393 renal 1.12% | SF-539 CNS 1.43%

CCO/C=N/C1=C(C#N)C(c2ccc(F)cc2)c2sc3c(C)cccc3c2O1 (stereo unspecified)
inactive: NCI-H23 lung 27.1% | NCI-H226 lung 54.3% | NCI-H322M lung 37.6% | HOP-62 NSCLC 28.3% | A549/ATCC NSCLC 22.4% | 786-0 renal 20.2% | COLO 205 colon 15.5% | DU-145 prostate 12.4% | K-562 leukemia 10.4% | MDA-MB-231 breast 17.8% | SF-268 CNS 38.3% | UACC-257 melanoma 69%
active: NCI-H460 lung 4.32% | NCI-H522 lung 7.88% | RXF 393 renal 0.223% | SF-295 CNS -6.89% | SF-539 CNS -10.1% | M14 melanoma 3.68%

COc1cc2nc(Cl)nc(Nc3cccc(C4=Nc5c(N)nc(N)nc5NC(c5ccc(Br)cc5)C4)c3)c2cc1OC (stereo unspecified)
inactive: NCI-H23 lung 91% | NCI-H226 lung 93% | NCI-H322M lung 98.1% | HOP-62 NSCLC 43.5% | NCI-H460 lung 28% | NCI-H522 lung 68.2% | A549/ATCC NSCLC 55.9% | 786-0 renal 64.7% | COLO 205 colon 66.3% | DU-145 prostate 90% | MDA-MB-231 breast 92.9% | RXF 393 renal 77.2% | SF-268 CNS 84.4% | SF-295 CNS 32% | SF-539 CNS 93.2% | UACC-257 melanoma 105% | M14 melanoma 84.1%

CCN1CCN(C(=O)[C@]23CCC(C)(C)C[C@H]2C2=CC[C@@H]4[C@@]5(C)Cc6c([nH]c7ccccc67)C(C)(C)[C@@H]5CC[C@@]4(C)[C@]2(C)CC3)CC1
inactive: NCI-H23 lung 87.7% | NCI-H226 lung 84.4% | NCI-H322M lung 89.1% | HOP-62 NSCLC 110% | NCI-H460 lung 76.5% | NCI-H522 lung 90.5% | A549/ATCC NSCLC 59.7% | 786-0 renal 94.2% | COLO 205 colon 102% | DU-145 prostate 83.3% | MDA-MB-231 breast 74.1% | RXF 393 renal 75.9% | SF-268 CNS 90.1% | SF-295 CNS 91.9% | SF-539 CNS 94% | UACC-257 melanoma 88.2% | M14 melanoma 84.5%
